The structures appear in SMILES notation. Results filed as inconclusive are left out. Values without a mark were called inactive. Calls of active or inactive are those of the source. The call rests on the fitted dose curve; in most records, active means well fitted inhibition curve with a large enough effect; inconclusive means small, poorly fitted or top-dose-only effect; inactive means flat fitted curve, though single readings scatter.

Potency and max response data for twelve compounds are collected here from PubChem BioAssay (NCATS).

The test system of one assay is ICS. Description: qHTS profiling for inhibitors of Plasmodium falciparum proliferation (AID 504749). Further: potency means the concentration at half of the fitted maximal effect. Particulars: P. falciparum in erythrocytes, SYBR Green DNA, 72 h; series mostly up to 28.7 µM. The procedure, abridged:
(§1)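 Infected RBCs, 0.3% parasitemia/2.5% Hct final; cpd 72 h, 37 C, 5% CO2; lysis buffer with saponin/triton/SYBR Green I, o/n RT dark; FI 485/535; norm. to artemisinin (0.29 uM) and DMSO.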

The next assay concerns JCK. The description is as above. Particulars: P. falciparum in erythrocytes, SYBR Green DNA, 72 h; series mostly up to 28.7 µM. Put shortly:
as §1

In a further assay the test system is N140. Described as above. The note with it: P. falciparum in erythrocytes, SYBR Green DNA, 72 h; series mostly up to 28.7 µM. The procedure, abridged:
as §1

The next assay deals with P93_24. Described as above. The note with it: P. falciparum in erythrocytes, SYBR Green DNA, 72 h; series mostly up to 28.7 µM. Put shortly:
as §1

For a further assay, the system named is P94_40. Described as above. The note with it: P. falciparum in erythrocytes, SYBR Green DNA, 72 h; series mostly up to 28.7 µM. The procedure, abridged: as §1
A further assay deals with PAD. Described as above. Particulars: P. falciparum in erythrocytes, SYBR Green DNA, 72 h; series mostly up to 28.7 µM. Put shortly:
as §1

The next assay has as its system PC15. The assay is described as above. Particulars: P. falciparum in erythrocytes, SYBR Green DNA, 72 h; series mostly up to 28.7 µM. Put shortly: as §1
In the next assay the test system is PC26. The assay is described as above. Particulars: P. falciparum in erythrocytes, SYBR Green DNA, 72 h; series mostly up to 28.7 µM. The procedure, abridged:
as §1

A further assay relates to PC49. The assay is described as above. Particulars: P. falciparum in erythrocytes, SYBR Green DNA, 72 h; series mostly up to 28.7 µM. Put shortly: as §1
For the next assay, the system named is SC27B. The assay is described as above. The note with it: P. falciparum in erythrocytes, SYBR Green DNA, 72 h; series mostly up to 28.7 µM. Put shortly:
as §1

The next assay concerns TAB109. Described as above. Particulars: P. falciparum in erythrocytes, SYBR Green DNA, 72 h; series mostly up to 28.7 µM. Put shortly: as §1
Another assay deals with TAB113. The assay is described as above. The note with it: P. falciparum in erythrocytes, SYBR Green DNA, 72 h; series mostly up to 28.7 µM. The procedure, abridged: as §1
The next assay relates to TAB165. The assay is described as above. The note with it: P. falciparum in erythrocytes, SYBR Green DNA, 72 h; series mostly up to 28.7 µM. The procedure, abridged: as §1
The next assay concerns KB-3-1. Description: Cytotoxic Profiling of Annotated Libraries Using Quantitative High-Throughput Screening (AID 1296008). Further: on the % scale 0 is the no-effect control and ±100 the full control effect. Particulars: Five cell lines viability, CellTiter-Glo ATP luminescence, 48-72 h; max response: active compounds read low. Put shortly: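 Cytotoxicity was measured as CellTiter-Glo ATP luminescence, read after 10 min at room temperature. Compound treatment of the cells lasted 48 or 72 hr at 37 degrees Celsius in a qHTS format.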

The test system of another assay is W2. Kind of assay: qHTS profiling for inhibitors of Plasmodium falciparum proliferation (AID 504749). Further: potency means the concentration at half of the fitted maximal effect. Particulars: P. falciparum in erythrocytes, SYBR Green DNA, 72 h; series mostly up to 28.7 µM. The procedure, abridged: as §1
Further: nearly all actives have a fitted effect of over 60% in size.

With `O=P(O)(O)OP(=O)(O)OP(=O)(O)O`, the Potency result in the assay with ICS, in the assay on JCK, in the assay with N140, with P93_24, in the assay with P94_40 and with PAD was “inactive” in each case. In addition, the Potency result in the assay on PC15, in the assay on PC26, in the assay with PC49, in the assay with SC27B, in the assay on TAB109 and in the assay on TAB113 was “inactive” throughout. Moreover, the Potency entry in the assay on TAB165 was “inactive”. Further, the max response with KB-3-1 is -3.72%.

With `CC(C)(C)CC(C)(C)c1cc(Cc2cc(C(C)(C)CC(C)(C)C)cc(-n3nc4ccccc4n3)c2O)c(O)c(-n2nc3ccccc3n2)c1`, the Potency entry in the assay with ICS, with JCK, in the assay on N140, in the assay on P93_24, in the assay on P94_40 and in the assay on PAD was “inactive” throughout. Also, the Potency entry in the assay with PC15, in the assay with PC26, with PC49, in the assay on SC27B, in the assay with TAB109 and with TAB113 was “inactive” in each case. In addition, the Potency entry in the assay on TAB165 and with W2 was “inactive” each time. Besides, the max response in the assay on KB-3-1 is -2.05%.

On to `Cc1ncc(COP(=O)(O)O)c(CN)c1O`, for which the Potency entry in the assay with ICS, in the assay with JCK, in the assay on N140, in the assay on P93_24, in the assay with P94_40 and with PAD was “inactive” throughout. The Potency entry in the assay with PC15, in the assay with PC26, in the assay on PC49, in the assay with SC27B, in the assay with TAB109 and with TAB113 was “inactive” each time. The Potency result in the assay with TAB165 is “inactive”. The max response with KB-3-1 was -6.16%.

In the case of `CC/C=C\C/C=C\C/C=C\C/C=C\C/C=C\C/C=C\CCC(=O)O`, in the assay with ICS, the Potency is 12.6 µM (active). Also, the Potency entry in the assay with JCK, with N140, in the assay on P93_24, in the assay with P94_40, with PAD and in the assay on PC15 was “inactive” throughout. Further, the Potency result in the assay with PC26, with PC49, with SC27B, in the assay on TAB109, with TAB113 and with TAB165 was “inactive” in each case. Moreover, the max response with KB-3-1 was 0.95%.

Consider `O=P(O)(O)OC[C@H]1O[C@](O)(COP(=O)(O)O)[C@@H](O)[C@@H]1O`, for which the Potency entry in the assay with ICS, in the assay on JCK, in the assay with N140, with P93_24, in the assay with P94_40 and in the assay with PAD was “inactive” throughout. Moreover, the Potency result with PC15, in the assay with PC26, with PC49, in the assay with SC27B, in the assay on TAB109 and in the assay with TAB113 was “inactive” throughout. In addition, the Potency entry with TAB165 and with W2 was “inactive” each time. Also, the max response in the assay on KB-3-1 is 1.63%.

Turning to `CC(C)c1nc(N(C)S(C)(=O)=O)nc(-c2ccc(F)cc2)c1/C=C/C(O)CC(O)CC(=O)O` (configuration not stated), the Potency result with ICS, with JCK, in the assay with N140, with P93_24, in the assay with P94_40 and with PAD was “inactive” throughout. The Potency result in the assay on PC15, in the assay on PC26, with PC49, in the assay with SC27B, in the assay on TAB109 and in the assay on TAB113 was “inactive” each time. The Potency result in the assay on TAB165 and in the assay on W2 was “inactive” in each case. Further, in the assay on KB-3-1, the max response was 0.926%.

Turning to `C[Se]CC[C@H](N)C(=O)O`, the Potency entry in the assay on ICS, with JCK, in the assay with N140, in the assay on P93_24, in the assay with P94_40 and in the assay with PAD was “inactive” each time. Besides, the Potency result in the assay with PC15, with PC26, with PC49, with SC27B, in the assay with TAB109 and in the assay with TAB113 was “inactive” each time. Besides, the Potency entry in the assay with TAB165 and in the assay on W2 was “inactive” each time. For the same compound, the max response in the assay on KB-3-1 is 0.415%.

For `CC/C(=C(/CC)c1ccc(OP(=O)(O)O)cc1)c1ccc(OP(=O)(O)O)cc1`, the Potency entry in the assay on ICS, in the assay with JCK, in the assay on N140, with P93_24, in the assay on P94_40 and in the assay on PAD was “inactive” throughout. Moreover, the Potency result with PC15, in the assay with PC26, with PC49, in the assay with SC27B, in the assay on TAB109 and in the assay with TAB113 was “inactive” throughout. The Potency entry in the assay with TAB165 and in the assay with W2 was “inactive” each time. In addition, in the assay on KB-3-1, the max response was -7.92%.

Turning to `CC(CCc1ccc(O)cc1)NCC(O)c1ccc(O)cc1` (configuration not stated), the Potency entry in the assay on ICS, in the assay with JCK, with N140, with P93_24, in the assay with P94_40 and in the assay with PAD was “inactive” in each case. For the same compound, the Potency entry in the assay with PC15, in the assay on PC26, with PC49, in the assay on SC27B, in the assay on TAB109 and in the assay on TAB113 was “inactive” in each case. Moreover, the Potency result with TAB165 and in the assay with W2 was “inactive” each time. Further, in the assay on KB-3-1, the max response is 9.04%.

As to `O=P(O)(O)OC[C@H](O)CO`, the Potency entry in the assay with ICS, in the assay with JCK, with N140, in the assay on P93_24, in the assay on P94_40 and in the assay with PAD was “inactive” in each case. Moreover, the Potency entry in the assay on PC15, with PC26, in the assay with PC49, in the assay with SC27B, in the assay on TAB109 and in the assay on TAB113 was “inactive” each time. Further, the Potency result with TAB165 and in the assay on W2 was “inactive” each time. Also, the max response in the assay with KB-3-1 was -16.7%.

For `CN1CCC(OC(=O)C(Oc2ccc(Cl)cc2)Oc2ccc(Cl)cc2)CC1`, the Potency entry with ICS, with JCK, in the assay on N140, in the assay on P93_24, in the assay on P94_40 and with PAD was “inactive” in each case. Moreover, the Potency result in the assay on PC15, with PC26, in the assay on PC49, with SC27B, with TAB109 and with TAB113 was “inactive” throughout. Moreover, the Potency entry with TAB165 and in the assay on W2 was “inactive” throughout. Besides, the max response in the assay with KB-3-1 is -2.63%.

With `CC(CNC(=O)c1cccnc1)NC(=O)c1cccnc1` (configuration not stated), the Potency result in the assay with ICS, in the assay on JCK, with N140, with P93_24, in the assay with P94_40 and in the assay with PAD was “inactive” in each case. The Potency entry with PC15, in the assay on PC26, with PC49, in the assay on SC27B, in the assay with TAB109 and with TAB113 was “inactive” in each case. In addition, the Potency entry with TAB165 and in the assay with W2 was “inactive” each time. In addition, in the assay on KB-3-1, the max response was -1.27%.
